Inconclusive results are not listed. The source made the active and inactive calls. The call rests on the fitted dose curve; in most records, active means well fitted curve in the direction sought with a large enough effect; inconclusive means small, poorly fitted or top-dose-only effect, or another doubt; inactive means no such curve, though single readings can be large; an effect the other way counts as inactive or inconclusive.
How the values were obtained:
[1] = test system: CRL-7250; assay: Cytotoxic Profiling of Annotated Libraries Using Quantitative High-Throughput Screening (AID 1296008); conditions: Five cell lines viability, CellTiter-Glo ATP luminescence, 48-72 h; max response: hits give low values; further: nearly all actives have a fitted effect of over 60% in size; on max response: on the % scale 0 is the no-effect control and ±100 the full control effect
In short: (§1)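 Cytotoxicity was measured as CellTiter-Glo ATP luminescence, read after 10 min at room temperature. Compound treatment of the cells lasted 48 or 72 hr at 37 degrees Celsius in a qHTS format.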

[2] = test system: HaCat; assay: as above; conditions: Five cell lines viability, CellTiter-Glo ATP luminescence, 48-72 h; max response: hits give low values
In short: as §1

[3] = test system: KB-3-1; assay: as above; conditions: Five cell lines viability, CellTiter-Glo ATP luminescence, 48-72 h; max response: hits give low values
In short: as §1

[4] = test system: NIH3T3; assay: as above; conditions: Five cell lines viability, CellTiter-Glo ATP luminescence, 48-72 h; max response: hits give low values
In short: as §1

[5] = test system: HACAT; assay: qHTS assay to identify novel small-molecules to repurpose for Merkel cell carcinoma treatment (AID 1296009); conditions: MCC and control cell lines, CellTiter-Glo viability, 72 h; at 44.8 µM (top of the series) unless noted; further: nearly all actives have a fitted effect of over 60% in size
In short: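 After compound transfer in DMSO, plates were kept 72 hr at 37 degree celsius. Luminescent ATP signal from CellTiter-Glo served as viability measure, normalized against DMSO and no-cell controls.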

[6] = test system: C33A; assay: Primary qHTS to identify gynecologic anti-cancer compounds using libraries of approved drugs and bioactive compounds (AID 1345084); conditions: Gynecologic cancer cell panel viability, ATPlite luminescence, 48 h; series mostly up to 57.5 µM; further: on the % scale 0 is the no-effect control and ±100 the full control effect; nearly all actives have a fitted effect of over 55% in size
In short: (§2)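 Cells, 1,000 per well, were allowed to settle for 16 h at 37 C before compound addition. Five concentrations were tested for 48 h, and viability was read by ATPlite luminescence after 15 min at room temperature.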

[7] = test system: CAOV3; assay: as above; conditions: Gynecologic cancer cell panel viability, ATPlite luminescence, 48 h; series mostly up to 57.5 µM
In short: as §2

[8] = test system: CASKI; assay: as above; conditions: Gynecologic cancer cell panel viability, ATPlite luminescence, 48 h; series mostly up to 57.5 µM
In short: as §2

[9] = test system: Es-2; assay: as above; conditions: Gynecologic cancer cell panel viability, ATPlite luminescence, 48 h; series mostly up to 57.5 µM
In short: as §2

[10] = test system: HeLa; assay: as above; conditions: Gynecologic cancer cell panel viability, ATPlite luminescence, 48 h; series mostly up to 57.5 µM
In short: as §2

[11] = test system: Hek293T; assay: as above; conditions: Gynecologic cancer cell panel viability, ATPlite luminescence, 48 h, control line for the selectivity index; series mostly up to 57.5 µM
In short: as §2

[12] = test system: JEG-3; assay: as above; conditions: Gynecologic cancer cell panel viability, ATPlite luminescence, 48 h; series mostly up to 57.5 µM
In short: as §2

[13] = test system: OV90; assay: as above; conditions: Gynecologic cancer cell panel viability, ATPlite luminescence, 48 h; series mostly up to 57.5 µM
In short: as §2

[14] = test system: PA-1; assay: as above; conditions: Gynecologic cancer cell panel viability, ATPlite luminescence, 48 h; series mostly up to 57.5 µM
In short: as §2

O=C(NCCCN1CCC2(CC1)OCc1ccccc12)[C@H]1CCCN1Cc1ccccc1
inactive: outcome [1] | outcome [2] | max response [3] -7.1% | max response [4] 4.93% | outcome [5] | Potency [6] | Potency [7] | Potency [8] | Potency [9] | Potency [10] | Potency [11] | Potency [12] | Potency [13] | Potency [14]

COc1cc(C(=O)NC(=S)Nc2cccc(NC(=O)c3ccccc3)c2)cc(OC)c1OC
inactive: max response [1] -13% | outcome [2] | max response [3] 6.94% | max response [4] 4.46% | outcome [5] | Potency [6] | Potency [7] | Potency [8] | Potency [9] | Potency [10] | Potency [11] | Potency [12] | Potency [13] | Potency [14]

CNCCN1CCC(c2cc(CN(C)C(=O)c3cccc(Oc4ccccc4)c3)ccn2)CC1
inactive: max response [1] 1.09% | outcome [2] | max response [3] 8.17% | max response [4] 1.12% | outcome [5] inactive [at 17.4 µM] | Potency [6] | Potency [7] | Potency [8] | Potency [9] | Potency [10] | Potency [11] | Potency [12] | Potency [13] | Potency [14]

O=C(O)C1=CO[C@@H](O[C@@H]2O[C@H](CO)[C@@H](O)[C@H](O)[C@H]2O)[C@@H]2C(CO)=CC[C@H]12
inactive: max response [1] -1.39% | outcome [2] | max response [3] 6.01% | max response [4] -3.54% | outcome [5] | Potency [6] | Potency [7] | Potency [8] | Potency [9] | Potency [10] | Potency [11] | Potency [12] | Potency [13] | Potency [14]

CC(C)(Cc1nc(-c2ccc(O)cn2)no1)C(=O)NC1=C(C(=O)O)CCCC1
inactive: max response [1] -1.84% | outcome [2] | max response [3] 2.15% | max response [4] -20.8% | outcome [5] | Potency [6] | Potency [7] | Potency [8] | Potency [9] | Potency [10] | Potency [11] | Potency [12] | Potency [13] | Potency [14]

COc1cccc(N2CCN(C3=Nc4c(F)cccc4[C@H](CC(=O)O)N3c3cc(C(F)(F)F)ccc3OC)CC2)c1
inactive: max response [1] 3.02% | outcome [2] | max response [3] -13.7% | max response [4] 3.41% | outcome [5] | Potency [6] | Potency [7] | Potency [8] | Potency [9] | Potency [10] | Potency [11] | Potency [12] | Potency [13] | Potency [14]

NS(=O)(=O)c1ccc(NC(=O)Nc2ccc(F)cc2)cc1
inactive: outcome [1] | outcome [2] | max response [3] -12% | max response [4] 2.88% | outcome [5] | Potency [6] | Potency [7] | Potency [8] | Potency [9] | Potency [10] | Potency [11] | Potency [12] | Potency [13] | Potency [14]

COC(=O)c1ccnc(-c2cc(C(=O)Nc3ccc(C4(N)CC4)cc3)ccn2)c1
inactive: max response [1] -5.77% | outcome [2] | max response [3] -6.68% | max response [4] -5.19% | outcome [5] | Potency [6] | Potency [7] | Potency [8] | Potency [9] | Potency [10] | Potency [11] | Potency [12] | Potency [13] | Potency [14]

CCC/C=C/C=C/C1CC(O)C2(O)C(=O)OCC12 (stereo unspecified)
inactive: outcome [1] | outcome [2] | max response [3] 7.96% | max response [4] 4.66% | outcome [5] | Potency [6] | Potency [7] | Potency [8] | Potency [9] | Potency [10] | Potency [11] | Potency [12] | Potency [13] | Potency [14]

COC(=O)C[C@H]1C(C)(C)[C@H](OC(=O)c2ccccc2)C2CC3=C4CC(=O)O[C@@H](c5ccoc5)[C@]4(C)CCC3[C@@]1(C)C2=O (stereo partly specified)
inactive: max response [1] -6.86% | outcome [2] | max response [3] 0.65% | max response [4] 0.65% | outcome [5] inactive [at 17.4 µM] | Potency [6] | Potency [7] | Potency [8] | Potency [9] | Potency [10] | Potency [11] | Potency [12] | Potency [13] | Potency [14]

O=S1(=O)CCN(Cc2cc(NCC3CCOCC3)c3[nH]c(-c4ccccc4)cc3c2)CC1
inactive: max response [1] -9.27% | outcome [2] | max response [3] 4.46% | max response [4] -21.1% | outcome [5] | Potency [6] | Potency [7] | Potency [8] | Potency [9] | Potency [10] | Potency [11] | Potency [12] | Potency [13] | Potency [14]

C/C=C(/C)C(=O)OC1C=C2C3C(C)C(C)C(OC(=O)C(C)C(C)O)CC3(C)CCC2(C)C2(C)CC(OC(C)=O)C3C(C)(C)C(O)C(=O)CC3(C)C12 (stereo unspecified)
inactive: max response [1] 0.415% | outcome [2] | max response [3] 5.54% | max response [4] -9.86% | outcome [5] inactive [at 17.4 µM] | Potency [6] | Potency [7] | Potency [8] | Potency [9] | Potency [10] | Potency [11] | Potency [12] | Potency [13] | Potency [14]

COc1ccc(S(=O)(=O)Nc2cc(Cl)cc(Cl)c2OC)cc1N1CCNCC1
inactive: max response [1] -0.811% | outcome [2] | max response [3] -5.04% | max response [4] -3.81% | outcome [5] | Potency [6] | Potency [7] | Potency [8] | Potency [9] | Potency [10] | Potency [11] | Potency [12] | Potency [13] | Potency [14]

C=C1C(=O)OC2C=C(C)CC/C=C(\CO)CC(O)C12 (stereo unspecified)
inactive: max response [1] -3.89% | outcome [2] | max response [3] 5.92% | max response [4] -2.7% | outcome [5] | Potency [6] | Potency [7] | Potency [8] | Potency [9] | Potency [10] | Potency [11] | Potency [12] | Potency [13] | Potency [14]
